Reference: PubChem BioAssay (NCATS)
Records with an inconclusive call do not appear. Entries that show only a call come without a potency. The source made the active and inactive calls. The call rests on the fitted dose curve; in most records, active means well fitted cell-killing curve with a large enough effect; inconclusive means small, poorly fitted or top-dose-only effect, or effect the other way; inactive means no such curve, though single readings can be large or run the other way.
Potency means the concentration at half of the fitted maximal effect.

Test: Quantitative highthroughput screen to assess conditional lethalithy of SEM cells grown in RPMI1640 with dialyzed fetal bovine serum (RPMI+ds) (AID 1963884); further: nearly all actives have a fitted effect of over 35% in size
Settings: SEM B-ALL cells, RPMI+dialyzed FBS, CellTiter-Glo viability, 48 h; series mostly up to 45.8 µM
Text: Assay Provider: Jason Cantor Ph.D.
Department of Biochemistry
University of Wisconsin-Madison, Madison, WI, USA
Chemical screening studies have identified drug sensitivities across hundreds of cancer cell lines but most putative therapeutics fail to translate. Discovery and development of drug candidates in models that more accurately reflect nutrient levels in human blood is a major challenge. Here we performed high-throughput screens in conventional versus Human Plasma-Like Medium (HPLM) to identify compounds that were "missed" when screening using the artificial culture condition. Sets of conditional anticancer compounds spanned phases of clinical development and included non-oncology drugs were assessed. […] We also traced conditional phenotypes for several chemotherapeutics to availability of HPLM-specific metabolites and confirmed others for compounds whose reported targets are encoded by nonessential genes. Our findings establish generalizable strategies for exploiting conditional lethality in HPLM to reveal therapeutic candidates and mechanisms of action in cancer cells.
Described herein are the results of each viability screens against three cell lines: NOMO1 (an acute myeloid leukemia cell line); P12-Ichikawa (a T-cell acute lymphoblastic leukemia); and SEM (a B-cell ALL). Each assay was screened using 3 different cell culture media: homemade human plasma-Like medium with 10% dialyzed fetal bovine serum (HPLM+ds); RPMI1640 with 10% untreated FBS and 5mM glucose (RPMI+s); and RPMI1640 with 10% dialyzed fetal bovine serum and 5 mM glucose (RPMI+ds).
PROTOCOL TABLE (as described by Inglese J, Shamu CE and Guy RK. 2007)
SEQUENCE No. (e.g., 1, 2, 3, etc.); […] (e.g., Cells, Incubation, Reagent, etc.); VALUE and DESCRIPTION.
1; Cells; 5 uL; white, solid bottom 1536-well Greiner assay plate.
2; Compounds; 23 nL; Kalypsis pin tool (Wako USA) equipped with a 1536-well pin head to transfer to the assay plates.
3; Incubation; 48 hours; 37C incubation.
4; Reagent; 3 uL; CellTiter Glo (Promega).
5; Incubation; 5 min, room temperature
6; Detection; Luminescence, Viewlux PerkinElmer.
NOTES (numbers refer to Sequence numbers above)
1. Briefly, 5 ul of cell reagent was dispensed using a Multidrop Combi Dispenser. The NOMO1 and SEM cells were plated at 500 cells/well and the P12-Ichikawa line at 1000 cells/well.
2. After seeding the cells, 23 nL of MIPE 4.1 library compounds (in DMSO) were added to each plate using a Kalypsys 1536 Pintool dispenser. Bortezomib at final concentration of […] and DMSO were added to each plate as positive and negative controls respectively. For each screen, MIPE 4.1 compounds were added over an eleven-point concentration range […] in 3-fold dilutions.
3. Each plate was covered with a stainless steel gasketed lid to prevent evaporation and incubated for 48 hour at 37C, 95% relative humidity, and 5% CO2.
4-5. Three microliter CellTilter-GloTM luminescent substrate mix (Promega) reagent was added to the assay plate and incubated at room temperature for 5 min.
6. The luminescence signal was measured using a ViewLux (PerkinElmer) multiplate reader with a 2 second exposure time per plate. Data for each compound were normalized as percent viability such that measurements for DMSO and the empty well controls in each plate were defined as 100% and 0%, respectively.
For Clc1ccccc1C(c1ccccc1)(c1ccccc1)n1cccn1, the Potency was “inactive”.
With CCN1C[C@]2(OC(=O)c3ccccc3NC(C)=O)CC[C@H](OC)[C@@]34[C@H]5CC6[C@@H](OC)C[C@](O)(C(C[C@@H]23)[C@@H]14)[C@@]5(O)[C@@H]6OC the Potency was “inactive”.
In the case of CCC1(c2ccc(N)cc2)CCC(=O)NC1=O (stereo not given), the Potency is reported as “inactive”.
In the case of O=C1CC[C@@]2(O)[C@H]3Cc4ccc(O)c5c4[C@@]2(CCN3CC2CC2)[C@H]1O5, the Potency is reported as “inactive”.
With NC1CC1c1ccccc1 (stereo not given) the Potency was “inactive”.
In the case of C[C@]12CCC(=O)C(O)=C1CC[C@@H]1[C@H]3CCC(=O)[C@@]3(C)CC[C@@H]12, the Potency is reported as “inactive”.
In the case of O=C(N[C@H]1CN2CCC1CC2)c1ccc(Cl)cc1, the Potency is reported as “inactive”.
In the case of C[C@]12CC[C@H](O)CC1=CC[C@H]1[C@H]3CCC(=O)[C@@]3(C)CC[C@@H]12, the Potency is reported as “inactive”.
For CC(C)[C@]12O[C@@H]1[C@@H]1O[C@]13[C@]1(O[C@H]1C[C@@H]1C4=C(CC[C@@]13C)C(=O)OC4)[C@H]2O, the Potency was 1.2 nM (active).
For CCCC[N+]1(C)[C@H]2CC(OC(=O)[C@H](CO)c3ccccc3)C[C@H]1[C@H]1O[C@H]12 (stereo not given in full), the Potency was “inactive”.
For CC1(N2CCC(n3c([C@@H]4CCCNC4)nc4ccccc43)CC2)CCCCCCC1, the Potency was “inactive”.
In the case of O=c1[nH]c2ccc(Cl)cc2c(N[C@@H]2CN3CCC2CC3)c1-c1nc2ccccc2[nH]1, the Potency is reported as 66.2 nM (active).
For NC1=NC(=O)N2CC12 (stereo not given), the Potency was 2960 nM (active).
For CC(N[C@H]1C[C@H]1c1ccccc1)c1ccc2c(c1)OCCO2 (stereo not given in full), the Potency was “inactive”.
With Cc1ccccc1-n1c(Cn2ncc3c(N)ncnc32)nc2cccc(C)c2c1=O the Potency was “inactive”.
In the case of COc1cc(OC)c(OC)cc1C=O, the Potency is reported as “inactive”.
With CN(C)CCN(C)CCc1ccc(Cl)c(Cl)c1 the Potency was “inactive”.
In the case of Cc1c(N)nc([C@H](CC(N)=O)NC[C@@H](N)C(N)=O)nc1C(=O)N[C@H](C(=O)N[C@@H](C)[C@H](O)[C@@H](C)C(=O)N[C@@H](C(=O)NCCc1nc(-c2nc(C(=O)NCCC[S+](C)C)cs2)cs1)[C@@H](C)O)C(O[C@H]1O[C@H](CO)[C@H](O)[C@@H](O)[C@@H]1O[C@H]1O[C@H](CO)[C@@H](O)[C@H](OC(N)=O)[C@H]1O)c1cnc[nH]1 (stereo not given in full), the Potency is reported as 4180 nM (active).
With C=C(C)[C@H]1Cc2c(ccc3c2O[C@@H]2COc4cc(OC)c(OC)cc4[C@@H]2C3=O)O1 the Potency was 3720 nM (active).
With CC(=Cc1csc(C)n1)[C@@H]1C[C@H]2O[C@@H]2CCC[C@H](C)[C@@H](O)[C@@H](C)C(=O)C(C)(C)[C@@H](O)CC(=O)O1 the Potency was “inactive”.
In the case of CC(C)c1cccc(C(C)C)c1O, the Potency is reported as “inactive”.
For CN(C)CCc1ccc(O)cc1, the Potency was “inactive”.
In the case of CCNC(=O)CC1N=C(c2ccc(Cl)cc2)c2cc(OC)ccc2-n2c(C)nnc21 (stereo not given), the Potency is reported as 23500 nM (active).
In the case of C[C@]12CC[C@H]3[C@@H](CCC4=CC(=O)CC[C@@]43C)[C@H]1CC[C@H]2O, the Potency is reported as “inactive”.
In the case of C[C@H]([C@H](O)CCC(C)(C)O)[C@H]1CC[C@@]2(O)C3=CC(=O)[C@@H]4C[C@@H](O)[C@@H](O)C[C@]4(C)[C@@H]3CC[C@]12C, the Potency is reported as “inactive”.
For CN(C)[C@@H]1C(=O)C(C(N)=O)=C(O)[C@@]2(O)C(=O)C3=C(O)c4c(O)cccc4[C@@](C)(O)[C@H]3[C@H](O)[C@@H]12, the Potency was “inactive”.
For COc1ccc2c(c1)[C@]13CCCCC1C(C2)N(C)CC3 (stereo not given in full), the Potency was “inactive”.
For COc1ccc2c(c[n+](C)c3c4cc5c(cc4ccc23)OCO5)c1OC, the Potency was 9350 nM (active).
For COc1cc2cc(c1Cl)N(C)C(=O)C[C@H](OC(=O)C(C)C)[C@]1(C)O[C@H]1[C@H](C)[C@@H]1C[C@@](O)(NC(=O)O1)[C@H](OC)C=CC=C(C)C2, the Potency was “inactive”.
For CC(C)N[C@@H]1CCn2c(=O)[nH]c3cccc(c32)[C@@H]1O, the Potency was “inactive”.
For COc1ccc(C(=O)c2c(C)n(CCN3CCOCC3)c3ccccc23)cc1, the Potency was “inactive”.
For O=c1[nH]c2ccccc2n1CCCN1CCC(n2c(=O)[nH]c3cc(Cl)ccc32)CC1, the Potency was “inactive”.
With O=C(O)CNC(=O)c1c(O)c2ccccc2n(Cc2ccccc2)c1=O the Potency was “inactive”.
With C[C@]12CC[C@H]3[C@@H](CCC4=CC(=O)CC[C@@]43C)[C@H]1CC[C@H]2OC(=O)CCC1CCCC1 the Potency was “inactive”.
With Cc1[nH]nc2ccc(-c3cncc(OC[C@@H](N)Cc4c[nH]c5ccccc45)c3)cc12 the Potency was 418 nM (active).
For CC(=Cc1csc(C)n1)[C@@H]1C[C@H]2O[C@]2(C)CCC[C@H](C)[C@@H](O)[C@@H](C)C(=O)C(C)(C)[C@@H](O)CC(=O)O1, the Potency was “inactive”.
In the case of CCc1c(C(=O)C(N)=O)c2c(OCC(=O)O)cccc2n1Cc1ccccc1, the Potency is reported as “inactive”.
In the case of CN1C(=O)CCS(=O)(=O)C1c1ccc(Cl)cc1 (stereo not given), the Potency is reported as “inactive”.
For CC1=C(O)C(=O)C=C2C1=CC=C1[C@@]2(C)CC[C@@]2(C)[C@@H]3C[C@](C)(C(=O)O)CC[C@]3(C)CC[C@]12C, the Potency was 1870 nM (active).
In the case of C[C@@H]1C[C@@H]([C@H](O)CC2CC(=O)NC(=O)C2)C(=O)[C@@H](C)C1, the Potency is reported as 590 nM (active).
